The full ranking holds about 33,000 sequences; the median of “E-score (-0.5 to 0.5)” is about -0.035, and the highest 2% start at about 0.35. For the sample, the highest values were picked, then their nearest neighbours and some sequences at random.

In this assay the target is T1, Pdr3 (UniProt P33200).
T1 sequence: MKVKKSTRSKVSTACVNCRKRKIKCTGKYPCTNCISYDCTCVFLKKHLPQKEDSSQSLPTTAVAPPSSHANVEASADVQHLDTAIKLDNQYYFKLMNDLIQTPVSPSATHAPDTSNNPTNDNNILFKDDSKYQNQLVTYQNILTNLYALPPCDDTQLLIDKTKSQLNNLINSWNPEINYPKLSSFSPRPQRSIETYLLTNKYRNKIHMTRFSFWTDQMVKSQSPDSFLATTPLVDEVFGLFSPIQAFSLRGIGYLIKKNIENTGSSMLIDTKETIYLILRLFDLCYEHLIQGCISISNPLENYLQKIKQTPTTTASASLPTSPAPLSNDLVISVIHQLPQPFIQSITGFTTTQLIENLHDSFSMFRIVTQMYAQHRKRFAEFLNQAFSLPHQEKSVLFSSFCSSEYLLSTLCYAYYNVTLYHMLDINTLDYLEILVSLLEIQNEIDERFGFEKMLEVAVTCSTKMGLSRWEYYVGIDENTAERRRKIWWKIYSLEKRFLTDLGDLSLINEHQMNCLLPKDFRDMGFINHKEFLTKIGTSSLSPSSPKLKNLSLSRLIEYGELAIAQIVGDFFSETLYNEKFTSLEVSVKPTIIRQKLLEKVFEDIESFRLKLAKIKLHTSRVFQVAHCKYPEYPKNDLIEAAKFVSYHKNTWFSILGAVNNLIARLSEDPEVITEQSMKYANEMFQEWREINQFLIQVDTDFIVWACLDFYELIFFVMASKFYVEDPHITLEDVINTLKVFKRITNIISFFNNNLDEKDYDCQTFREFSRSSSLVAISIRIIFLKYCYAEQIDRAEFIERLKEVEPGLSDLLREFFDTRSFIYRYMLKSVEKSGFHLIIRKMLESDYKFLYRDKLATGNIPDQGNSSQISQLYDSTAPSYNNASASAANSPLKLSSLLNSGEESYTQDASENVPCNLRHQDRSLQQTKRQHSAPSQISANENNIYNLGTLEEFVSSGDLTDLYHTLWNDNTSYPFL
In words: PBM E-score (8-mer binding enrichment) (E-score (-0.5 to 0.5)); higher = stronger / more preferred TF binding. The conditions noted are these: protein concentration: 200 nM; construct: GST-full length. How it is done: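 Universal 'all 10-mer' protein binding microarrays (Agilent AMADID 015681) probed with GST-tagged S. cerevisiae TFs (full-length or DBD) made by in vitro transcription/translation (PURExpress), about 100-200 nM. Bound TF was detected with fluorescent anti-GST. Each ungapped 8-mer (which stands for itself and its reverse complement) is scored by the PBM enrichment score (E-score), a modified Wilcoxon-Mann-Whitney statistic from -0.5 to +0.5, computed with the Universal PBM Analysis Suite. Scale: above 0.35 generally sequence-specific binding.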
Take GGGGATTA: the “PBM E-score” value came to 0.162. As to ATCTGCTA, the “PBM E-score” value amounted to -0.241. Take GGCCAGAC: the “PBM E-score” value is 0.075. Consider ATAACTGA, for which the “PBM E-score” value stood at 0.00191. ATGTTCCC: the “PBM E-score” value is 0.153.

As to GACCTAGA, the “PBM E-score” value turned out to be -0.115. Regarding GCCCTAAA, the “PBM E-score” value was -0.219. The same measure for GTACTCGA: -0.0779; for GCAACGTA: -0.192. The same measure for CTCCGAAG: 0.311; for CTTCAAAG: -0.275.

As to CGTTTGCA, the “PBM E-score” value came out at 0.0843. On to ACATTCCT, for which the “PBM E-score” value came to -0.0606. The same measure for GGACGGAC: 0.293; for ACGGAATA: 0.445; for GTCCCGTA: 0.159.

On to ACAGTGAC, for which the “PBM E-score” value is 0.0756. As for GGACAATA, the “PBM E-score” value was found to be 0.28. Consider AGGGGAAA, for which the “PBM E-score” value is -0.0896.

CGCTTCGC: the “PBM E-score” value is -0.0359.

With CACGGAAC, the “PBM E-score” value was 0.483. With ACTCAGCC, the “PBM E-score” value was -0.146. As for AAGCAGCG, the “PBM E-score” value stood at 0.017. With CTACCGGC, the “PBM E-score” value was found to be -0.0343. Take ACAGGGTA: the “PBM E-score” value was -0.12. CCGTGGAG: the “PBM E-score” value turned out to be 0.382.

Take ACGGGCAC: the “PBM E-score” value was 0.025. With CGGAATCA, the “PBM E-score” value worked out at 0.456. Take ACCATGGA: the “PBM E-score” value is -0.151. With ACATCCAC the figure was -0.04; with GTTTCCAA, -0.274; with CGGTTAAA, 0.0999. The same measure for ATTCCGTA: 0.417; for AATTTTAG: -0.194; for ACGTTCCG: 0.445. For the sequence AAGGGCAC, the “PBM E-score” value is -0.157. Consider AGATTCAG, for which the “PBM E-score” value was -0.0749.

Turning to TTCCCCAA, the “PBM E-score” value is -0.0249. Regarding CCGTAACA, the “PBM E-score” value was -0.0633.

In the case of CGGAATGC, the “PBM E-score” value came to 0.434. On to ACGGGAAC, for which the “PBM E-score” value is 0.33. As to GCCCCGGC, the “PBM E-score” value is 0.163. Consider CCTGAAGA, for which the “PBM E-score” value is -0.0192. CCCGGCAA: the “PBM E-score” value turned out to be 0.286. For ACCGGGGG, the “PBM E-score” value was determined as 0.0642. Take ACGTTCCA: the “PBM E-score” value came out at 0.0623. Turning to GAGGAAAA, the “PBM E-score” value stood at 0.0256. For AAAATAAG, the “PBM E-score” value was -0.194. On to TTCGGCAA, for which the “PBM E-score” value is -0.0284. Take GGTCGGAA: the “PBM E-score” value stood at 0.4. CGCGGAAG: the “PBM E-score” value stood at 0.454. For the sequence ACGGGAAG, the “PBM E-score” value amounted to 0.133. Consider AGCATACC, for which the “PBM E-score” value turned out to be -0.0406. As for CCCGCGTC, the “PBM E-score” value is 0.236. The same measure for AAATGATG: 0.133; for CACCGCGC: 0.166. The same measure for GTATGGAC: 0.0423; for GACGGGAA: 0.203. The same measure for GAACCCTA: -0.0298; for ACGGAGAA: 0.265. In the case of GCGTTAGC, the “PBM E-score” value is -0.213. Turning to ATGCGCTG, the “PBM E-score” value is -0.0256. For CCGTTCCA, the “PBM E-score” value came out at 0.207. Take TGTCGCAA: the “PBM E-score” value came to -0.0293. For CAGACGGG, the “PBM E-score” value came to 0.103.

Regarding ATCCGGCG, the “PBM E-score” value is 0.323. As for TAACACGA, the “PBM E-score” value was 0.0333. In the case of AGCCCAAT, the “PBM E-score” value was -0.194.

As to ACCCCGGG, the “PBM E-score” value worked out at 0.376. CATTCCAC: the “PBM E-score” value stood at 0.0732. As for AGATCCCG, the “PBM E-score” value is 0.4. Turning to CGGCGGTC, the “PBM E-score” value was 0.145. The same measure for AGGCCGGC: 0.291; for AACCCGGA: 0.384; for GCGGAACC: 0.482. With GCCGCATA, the “PBM E-score” value is 0.237. For ACGGAGTA, the “PBM E-score” value is 0.297.

In the case of CCGGCGGA, the “PBM E-score” value worked out at 0.449. On to TGGAAACA, for which the “PBM E-score” value was -0.184. On to AAGGATAC, for which the “PBM E-score” value amounted to -0.00551. GTGGTGGA: the “PBM E-score” value is -0.0783.

On to ATCGTTAA, for which the “PBM E-score” value was determined as 0.00324. On to CGGCGCCA, for which the “PBM E-score” value came out at 0.171. Take GAGGCTGA: the “PBM E-score” value came out at -0.305. As for CGTGCTTA, the “PBM E-score” value was 0.0586. As to CTGCCGGC, the “PBM E-score” value was 0.339. With TAATCGGA, the “PBM E-score” value was 0.324. The same measure for CCCCGACA: 0.0765; for CAACTTTA: -0.0602.

GCTTCCGA: the “PBM E-score” value is 0.405. The same measure for TCGAGAAA: -0.197; for GGACCGGA: 0.382; for AGCTGCTG: -0.0512. Consider CTCGCTCC, for which the “PBM E-score” value was 0.0762.

These data come from the supplement of paper PMC3334620.
